Measured values: PubChem BioAssay (NCI)
The panel holds about 79,000 compounds, 15% with a hit somewhere; the sample as a whole holds those more often. Active and inactive are the calls of the source. No stated cut-off is given here; in the data, active means growth inhibition above about 70%; inactive means the rest.

Test: NCI Yeast Anticancer Drug Screen. Data for the rad50 strain (AID 155);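 further: 0% = growth of vehicle-only cultures of the same strain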
Conditions: S. cerevisiae rad50 strain growth inhibition; at 50.0 µM; stronger effect = higher value
How it was run: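 Readout: growth inhibition relative to vehicle-treated cultures. Compound exposure was carried out in a genetically defined yeast strain deficient in DNA damage repair.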

Q: For `Oc1c(Br)cc(Cl)cc1Br`, which growth inhibition is on record?
A: Its growth inhibition is 93.5% (active).

Q: Which growth inhibition does the source give for `COc1ccc(C2Oc3ccc(Cl)cc3C=C2[N+](=O)[O-])cc1OC` (stereo not given) here?
A: The growth inhibition was 74% (active).

Q: Which growth inhibition does the source give for `COC(=O)C(=O)CC(=O)c1cccc(Cl)c1` here?
A: The growth inhibition was 74.5% (active).

Q: Which growth inhibition does the source give for `O/N=C(/C[N+]12CN3CN(CN(C3)C1)C2)c1ccc(I)cc1` here?
A: The growth inhibition was 91.6% (active).

Q: For `COc1cc(CCN=Cc2cc(Cl)cc(Cl)c2O)c([N+](=O)[O-])cc1OC`, which growth inhibition is on record?
A: Its growth inhibition is 58.8% (inactive).

Q: With `COc1ccc2c(c1OC)C1=C(C2=O)c2cc3c(cc2CCN1)OCO3` as the molecule, how does the growth inhibition read?
A: Its growth inhibition is 23.1% (inactive).

Q: For `CC(C)(C)[Si](C)(C)OCC1OC(n2cc(I)c(N)nc2=O)C(O[Si](C)(C)C(C)(C)C)C1O[Si](C)(C)C(C)(C)C` (stereo not given), which growth inhibition is on record?
A: The growth inhibition was 27.1% (inactive).

Q: With `O=S(=O)(Nc1ccccn1)c1ccc(NCc2c3ccccc3nc3cc(Cl)ccc23)cc1` as the molecule, how does the growth inhibition read?
A: The growth inhibition was 65.9% (inactive).

Q: For `OCc1ccc2c(c1)CC1(C2)Cc2cc3c(cc2C1O)CCC3` (stereo not given), which growth inhibition is on record?
A: The growth inhibition was 48.6% (inactive).

Q: With `COc1cc(C(c2cc3c(cc2O)OCO3)N2CCOCC2)ccc1O` (stereo not given) as the molecule, how does the growth inhibition read?
A: Its growth inhibition is 44.8% (inactive).

Q: With `CCCCCCCCCCCCCCSC(=N)N` as the molecule, how does the growth inhibition read?
A: Its growth inhibition is 66.3% (inactive).

Q: Which growth inhibition does the source give for `Cc1ccccc1NC(=S)Nc1ccccc1O` here?
A: Its growth inhibition is 97.2% (active).

Q: Which growth inhibition does the source give for `c1cc2cc(Cc3ccc4[nH]ccc4c3)ccc2[nH]1` here?
A: Its growth inhibition is 12.2% (inactive).

Q: Which growth inhibition does the source give for `N=C(N)c1ccc(-c2ccc(-c3ccc(C(=N)N)cc3)o2)cc1` here?
A: The growth inhibition was 94.8% (active).

Q: Which growth inhibition does the source give for `O=c1oc2c/c(=C\c3ccccc3)c(=O)c3cccc1c3-2` here?
A: The growth inhibition was 84.4% (active).

Q: With `CCCCCCCC(=O)/C=C/c1ccc(C)cc1` as the molecule, how does the growth inhibition read?
A: The growth inhibition was 56.8% (inactive).

Q: With `COc1ccc(CCC2(C)OCCC(C)O2)cc1` (stereo not given) as the molecule, how does the growth inhibition read?
A: The growth inhibition was -13.5% (inactive).

Q: Which growth inhibition does the source give for `O=C(O)C(SC1=NNC2(C(=O)N1)c1ccccc1-c1ccccc12)SC1=NNC2(C(=O)N1)c1ccccc1-c1ccccc12` here?
A: The growth inhibition was 97.5% (active).

Q: With `CC1(C)NNC(=S)NN1` as the molecule, how does the growth inhibition read?
A: Its growth inhibition is 5.95% (inactive).

Q: Which growth inhibition does the source give for `O=C([O-])c1ccccc1[I+]c1ccc(C2CCCCC2)cc1` here?
A: Its growth inhibition is 85.2% (active).

Q: With `ClC1=C(Cl)C(Cl)(C(Cl)(Cl)Cl)C(Cl)=C1Cl` as the molecule, how does the growth inhibition read?
A: Its growth inhibition is 99.6% (active).

Q: Which growth inhibition does the source give for `Cn1nc(N)c2cccnc21` here?
A: Its growth inhibition is -1.25% (inactive).

Q: Which growth inhibition does the source give for `CC(C)(C)c1ccc(-n2c3nc(=O)n(-c4ccccc4C(F)(F)F)c(=O)c-3cc3ccccc32)cc1` here?
A: Its growth inhibition is 59.1% (inactive).

Q: For `C/C(=N\Nc1ccccn1)c1ccccn1`, which growth inhibition is on record?
A: The growth inhibition was 98.8% (active).

Q: Which growth inhibition does the source give for `COc1ccc2c(C)cc(N/N=C(\C)c3ccccn3)nc2c1` here?
A: The growth inhibition was 99.5% (active).

Q: Which growth inhibition does the source give for `CC([NH-])C(=O)O.[Cu+2].[NH-]C(Cc1cnc[nH]1)C(=O)O` (stereo not given) here?
A: Its growth inhibition is 98.9% (active).

Q: For `COc1ccc(C)cc1NC(=O)ON=C1CCCCC1`, which growth inhibition is on record?
A: The growth inhibition was 88.2% (active).

Q: With `Oc1c(N(Cc2ccccc2)Cc2ccccc2)ccc2cccnc12` as the molecule, how does the growth inhibition read?
A: The growth inhibition was 98.4% (active).

Q: Which growth inhibition does the source give for `Cc1ccc2[nH]c3cc4ccncc4cc3c2c1` here?
A: The growth inhibition was 48.5% (inactive).

Q: Which growth inhibition does the source give for `Cc1ccc2nn(-c3ccc(O)cc3)nc2c1` here?
A: Its growth inhibition is 50.3% (inactive).

Q: Which growth inhibition does the source give for `Oc1ccc2c(ccc3ccccc32)c1` here?
A: The growth inhibition was 97.5% (active).

Q: For `ClCc1ccc2ccc3ccc(CCl)nc3c2n1`, which growth inhibition is on record?
A: The growth inhibition was 47.1% (inactive).

Q: With `CC(=O)c1c(O)c2ccc(Cl)cc2[nH]c1=O` as the molecule, how does the growth inhibition read?
A: Its growth inhibition is 79.2% (active).

Q: For `O=C(c1ccc(Cl)cc1)c1ccc(OCCCOc2ccc(C(=O)c3ccc(Cl)cc3)cc2)cc1`, which growth inhibition is on record?
A: Its growth inhibition is 17.5% (inactive).

Q: Which growth inhibition does the source give for `C=C1CC2(C[C@@H](c3ccccc3)O[C@@H](c3ccccc3)C2)OC1=O` (stereo not given in full) here?
A: Its growth inhibition is 95% (active).

Q: For `O=C(N=Nc1c(O)[nH]c2ccccc12)C(O)(c1ccccc1)c1ccccc1`, which growth inhibition is on record?
A: Its growth inhibition is -6.25% (inactive).

Q: For `C/C(=N\O)c1ccc2c3c(ccc([N+](=O)[O-])c13)CC2`, which growth inhibition is on record?
A: Its growth inhibition is 13.2% (inactive).

Q: With `N#CS/C(Cl)=C(/C(Cl)=C(Cl)Cl)[N+](=O)[O-]` as the molecule, how does the growth inhibition read?
A: The growth inhibition was 84.8% (active).

Q: For `N#C/C(=C1C=C/C(=N/O)C=C/1Cl)c1ccccc1`, which growth inhibition is on record?
A: Its growth inhibition is 21.7% (inactive).

Q: For `O=C1/C(=C/c2ccc(Cl)c(Cl)c2)CN(C(=O)CCN2CCOCC2)C/C1=C\c1ccc(Cl)c(Cl)c1`, which growth inhibition is on record?
A: Its growth inhibition is 41% (inactive).
